Laboratory results published in PubChem BioAssay (NCATS).
Inconclusive results are not listed. The source made the active and inactive calls. Calls follow the shape of the dose curve; as a rule, active = well fitted cell-killing curve with a large enough effect; inconclusive = small, poorly fitted or top-dose-only effect, or effect the other way; inactive = flat fitted curve, though single readings scatter. Where a SMILES comes first, the peptide text is derived from it. [ ]: non-standard residue; d: D form. ξ: configuration not given here. ξTyr(βOH) = NC(C(=O)O)C(O)c1ccc(O)cc1

tested on: OV90; assay: Primary qHTS to identify gynecologic anti-cancer compounds using libraries of approved drugs and bioactive compounds (AID 1345084); conditions: Gynecologic cancer cell panel viability, ATPlite luminescence, 48 h; series mostly up to 57.5 µM; activity change, negative = cytotoxicity: at the top concentration; also: nearly all actives have a fitted effect of over 55% in size
Outline: (§1)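 Cytotoxicity screen measuring ATP content by luciferase luminescence. Each compound is applied at five concentrations for 48 h at 37 C with 5% CO2.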
% is scaled to controls: 0 for no effect and ±100 for the full control effect.

Compound	activity change, negative = cytotoxicity
Cc1occc1C(=O)n1ccnc1	6.59% (inactive)
CC(C)/C=C1/NC(=O)C(C(C)C)n2c1nc1c(O)cccc1c2=O (stereo not drawn)	-5.64% [at 38.5 µM] (inactive)
CCN1CCN(C(=O)N[C@@H](C(=O)N[C@@H]2C(=O)N3[C@@H]2SC(C)(C)[C@@H]3C(=O)O)c2ccccc2)C(=O)C1=O	7.1% (inactive)
Cc1ccc(-n2nc(C(C)(C)C)cc2NC(=O)Nc2cc(COc3cccnc3)[nH]n2)cc1	-1.55% (inactive)
CCCCC(=O)N1c2ccccc2NC2=C(C(=O)CCC2)C1c1ccccc1Cl (stereo not drawn)	-25.5% (inactive)
OC[C@@]1(O)CO[C@@H](OC[C@H]2O[C@@H](OCc3ccccc3)[C@H](O)[C@@H](O)[C@@H]2O)[C@@H]1O	0.734% [at 25.3 µM] (inactive)
Cc1ccc(-c2c(-c3nn(C)c4ncnc(N5CCC(N6CCCCC6)C5)c34)cnn2C)cc1 (stereo not drawn)	3.59% (inactive)
COC(=O)C1=CO[C@@H](O[C@@H]2O[C@H](CO)[C@@H](O)[C@H](O)[C@H]2O)[C@H]2[C@@H]1C=C[C@]21C=C([C@H](C)OC(=O)/C=C/c2ccc(O[C@@H]3O[C@H](CO)[C@@H](O)[C@H](O)[C@H]3O)cc2)C(=O)O1	7.07% [at 25.3 µM] (inactive)
CC1(C)CC[C@]2(C(=O)O[C@@H]3O[C@H](CO[C@@H]4O[C@H](CO[C@@H]5O[C@H](CO)[C@H](O)[C@H](O)[C@H]5O)[C@@H](O)[C@H](O)[C@H]4O)[C@@H](O)[C@H](O[C@@H]4O[C@H](CO)[C@@H](O)[C@H](O)[C@H]4O)[C@H]3O)[C@H](O)C[C@]3(C)C(=CCC4[C@@]5(C)CC[C@H](O[C@@H]6OC[C@@H](O)[C@H](O)[C@H]6O)[C@@](C)(C(=O)O)C5CC[C@]43C)[C@@H]2C1 (stereo partly drawn)	12% [at 6.55 µM] (inactive)
O=C(O)CCc1cc2ccoc2cc1O[C@@H]1O[C@H](CO)[C@@H](O)[C@H](O)[C@H]1O	2.34% [at 38.5 µM] (inactive)
COc1c(O[C@@H]2O[C@H](CO)[C@@H](O)[C@H](O)[C@H]2O)c(CCC(=O)O)cc2ccoc12	0.166% [at 38.5 µM] (inactive)
COC(=O)c1cc(OC)cc(OC)c1C(=O)c1c(OC)cc2c(c1O)C1CCC(O)C(C)(O2)O1 (stereo not drawn)	-3.2% [at 25.3 µM] (inactive)
CC(C)=CCC/C(C)=C/CO[C@@H]1O[C@H](CO[C@@H]2O[C@@H](CO)[C@H](O)[C@H]2O)[C@@H](O)[C@H](O)[C@H]1O	8.77% [at 25.3 µM] (inactive)

tested on: PA-1; assay: as above; conditions: Gynecologic cancer cell panel viability, ATPlite luminescence, 48 h; series mostly up to 57.5 µM; activity change, negative = cytotoxicity: at the top concentration
Outline: as §1

Compound	activity change, negative = cytotoxicity
C=C1C(O)C(OC(=O)c2ccccc2)C2C(C)(C(=O)O)CCCC2(C)C1CC/C(C)=C\CO (stereo not drawn)	19.9% [at 25.3 µM] (inactive)
C[C@]1(O)CC[C@@H]2C(C(=O)O)=CO[C@@H](O[C@@H]3O[C@H](COC(=O)/C=C/c4ccc(O)c(O)c4)[C@@H](O)[C@H](O)[C@H]3O)[C@@H]21	3.79% [at 25.3 µM] (inactive)
C[C@@]1(O)[C@H](O)[C@@H](CO)O[C@H]1n1cnc2c(=O)[nH]c(N)nc21	9.63% (inactive)
COc1ccc(C(=O)NCc2cc(C(C)C)no2)cc1OC1CCN(C)CC1	6.99% (inactive)
O=c1[nH]ccc2nc(-c3ccc(CN4CCC(c5nc(-c6ccccn6)n[nH]5)CC4)cc3)c(-c3ccccc3)cc12	-4.25% (inactive)
CC(=O)O[C@@H]1[C@H](O[C@@H]2O[C@H](CO)[C@@H](O)[C@H](O)[C@H]2O)[C@@H](O[C@@H]2O[C@@H](C)[C@H](O)[C@@H](O[C@@H]3O[C@H](CO)[C@@H](O)[C@H](O)[C@H]3O)[C@H]2O)[C@H](OC(=O)[C@]23CCC(C)(C)C[C@H]2C2=CCC4[C@@]5(C)C[C@H](O)[C@H](O[C@@H]6O[C@H](C(=O)O)[C@@H](O)[C@H](O)[C@H]6O)[C@@](C)(C(=O)O)C5CC[C@@]4(C)[C@]2(C)CC3)O[C@@H]1C (stereo partly drawn)	1.9% [at 6.55 µM] (inactive)
C[C@@H]1O[C@@H](O[C@H]2[C@H](O)[C@@H](O)[C@H](OC(=O)[C@]34CCC(C)(C)C[C@H]3C3=CCC5[C@@]6(C)CC[C@H](O[C@@H]7O[C@H](C(=O)O)[C@@H](O)[C@H](O)[C@H]7O)C(C)(C)C6CC[C@@]5(C)[C@]3(C)CC4)O[C@@H]2CO)[C@H](O)[C@H](O)[C@H]1O (stereo partly drawn)	-21.3% [at 11.6 µM] (inactive)
COc1ccc(C2COc3cc(O)ccc3C2)c(O)c1OC (stereo not drawn)	-9.13% (inactive)
C=C1CCC2[C@@](C)(C(=O)O)CCC[C@@]2(C)[C@@H]1CCc1ccoc1 (stereo partly drawn)	13.4% [at 38.5 µM] (inactive)
CC(C)C1NC(=O)CNC(=O)C2CCCN2C(=O)C(Cc2c[nH]c3ccccc23)NC(=O)CNC(=O)C(C(O)c2ccc(O)cc2)NC(=O)CNC1=O (stereo not drawn) (cyclo(G[ξTyr(βOH)]GWPGV); configuration not given here)	2.83% [at 25.3 µM] (inactive)
COCCN1CCC(C(=O)NO)(S(=O)(=O)c2ccc(Oc3ccc(OC(F)(F)F)cc3)cc2)CC1	5.29% (inactive)
COc1cc(/C=C/C(=O)O[C@@H]2O[C@H](CO)[C@@H](O)[C@H](O)[C@H]2O)ccc1O	4.58% [at 38.5 µM] (inactive)
C/C(=C\C(=O)C(C)C1CCC2C3=C(CCC21C)C1(C)CCC(=O)C(C)(C)C1(O)CC3)C(C)(C)O (stereo not drawn)	-1.25% [at 25.3 µM] (inactive)
CC(C)CC[C@@H](O)[C@](C)(O)[C@H]1CC[C@@]2(O)C3=CC(=O)[C@@H]4C[C@@H](O)[C@@H](O)C[C@]4(C)[C@H]3CC[C@]12C	1.4% (inactive)
Cc1cc(O[C@@H]2O[C@H](COC(=O)CC(=O)O)[C@@H](O)[C@H](O)[C@H]2O)c(C(C)C)cc1O	-1.2% [at 25.3 µM] (inactive)
Cc1occc1C(=O)n1ccnc1	0.351% (inactive)
CC(C)/C=C1/NC(=O)C(C(C)C)n2c1nc1c(O)cccc1c2=O (stereo not drawn)	-0.055% [at 38.5 µM] (inactive)
CCN1CCN(C(=O)N[C@@H](C(=O)N[C@@H]2C(=O)N3[C@@H]2SC(C)(C)[C@@H]3C(=O)O)c2ccccc2)C(=O)C1=O	-4.17% (inactive)
CCCCC(=O)N1c2ccccc2NC2=C(C(=O)CCC2)C1c1ccccc1Cl (stereo not drawn)	-1% (inactive)
OC[C@@]1(O)CO[C@@H](OC[C@H]2O[C@@H](OCc3ccccc3)[C@H](O)[C@@H](O)[C@@H]2O)[C@@H]1O	1.06% [at 25.3 µM] (inactive)
Cc1ccc(-c2c(-c3nn(C)c4ncnc(N5CCC(N6CCCCC6)C5)c34)cnn2C)cc1 (stereo not drawn)	-2.46% (inactive)
CC1(C)CC[C@]2(C(=O)O[C@@H]3O[C@H](CO[C@@H]4O[C@H](CO[C@@H]5O[C@H](CO)[C@H](O)[C@H](O)[C@H]5O)[C@@H](O)[C@H](O)[C@H]4O)[C@@H](O)[C@H](O[C@@H]4O[C@H](CO)[C@@H](O)[C@H](O)[C@H]4O)[C@H]3O)[C@H](O)C[C@]3(C)C(=CCC4[C@@]5(C)CC[C@H](O[C@@H]6OC[C@@H](O)[C@H](O)[C@H]6O)[C@@](C)(C(=O)O)C5CC[C@]43C)[C@@H]2C1 (stereo partly drawn)	14% [at 6.55 µM] (inactive)
COc1c(O[C@@H]2O[C@H](CO)[C@@H](O)[C@H](O)[C@H]2O)c(CCC(=O)O)cc2ccoc12	8.42% [at 38.5 µM] (inactive)
COC(=O)c1cc(OC)cc(OC)c1C(=O)c1c(OC)cc2c(c1O)C1CCC(O)C(C)(O2)O1 (stereo not drawn)	9.63% [at 25.3 µM] (inactive)
CC(C)=CCC/C(C)=C/CO[C@@H]1O[C@H](CO[C@@H]2O[C@@H](CO)[C@H](O)[C@H]2O)[C@@H](O)[C@H](O)[C@H]1O	33.9% [at 25.3 µM] (inactive)
